Assay outcomes as filed in PubChem.
Compounds with a hit are over-represented: about 21% of the library has one in this group of screens.
FBPA Giardia inh: inhibitors of Giardia lamblia fructose-1,6-bisphosphate aldolase; purified Giardia FBPA; Potency, µM (doses to about 59.6 µM), for the others: at the highest dose activity, negative = inhibition, actives largely listed as inhibitors; 0.71% of 290,000 active; AID 2451; further: potency means the concentration at half of the fitted maximal effect; on the % scale 0 is the no-effect control and ±100 the full control effect; nearly all actives have a fitted effect of over 55% in size
Target sequence (A8B2U2 whole entry, looked up): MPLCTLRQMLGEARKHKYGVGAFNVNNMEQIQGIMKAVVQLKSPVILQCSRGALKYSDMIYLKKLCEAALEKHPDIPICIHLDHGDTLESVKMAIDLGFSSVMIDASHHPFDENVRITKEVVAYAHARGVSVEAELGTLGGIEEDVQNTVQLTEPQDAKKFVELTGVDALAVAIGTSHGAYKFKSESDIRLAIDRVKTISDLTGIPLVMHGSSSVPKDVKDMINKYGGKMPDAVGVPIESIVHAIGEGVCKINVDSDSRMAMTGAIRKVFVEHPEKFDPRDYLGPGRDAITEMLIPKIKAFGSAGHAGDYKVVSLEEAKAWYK
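40 nM FBPA preincubated 10 min at RT with compound (up to 57.5 uM final), then substrate plus GAPDH/TPI/NAD/arsenate coupling and diaphorase/resazurin added. Fluorescence read after 20 min at RT, 525/598 nm.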
Cycloheximide cs: counter-screen hit for Shiga toxin inhibitors, cycloheximide. max response, %. cell reporter, cycloheximide protein synthesis inhibition counterscreen. 12% of 300,000 active. AID 2314; in the data active means max response mostly above about 13%, no sharp cut-off; inactive means mostly below about 14%; further: read at 38.3 µM for the half of the compounds with a filed dose; 0% is about no effect
NS1 function inh: inhibitors of influenza NS1 protein function; Potency, µM (doses to about 46.1 µM), for the others: at the highest dose activity, positive = more growth; 0.4% of 270,000 active; AID 2326; calls by dose curve; further: potency means the concentration at half of the fitted maximal effect; actives are rising curves; nearly all actives have a fitted effect of over 50% in size
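A cell-based growth assay was used: compounds that relieve NS1-induced slow growth of budding yeast raise OD600. Assay medium was yeast nitrogen base with ammonium sulphate and -URA supplement, pH 6.0, with 2% galactose.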
Pf growth 48h: P. falciparum growth inhibition at 48 hours (one generation); P. falciparum luciferase growth in erythrocytes, 48 h; Potency, µM (top dose mostly 28.7 µM), for the others: at the highest dose activity change, negative = inhibition, most hits filed as inhibitors; 5.9% of 310,000 active; further: potency means the concentration at half of the fitted maximal effect; on the % scale 0 is the no-effect control and ±100 the full control effect
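Compounds are pin-transferred into medium, infected erythrocytes (2% hematocrit, 0.1% parasitemia final) are added, and plates sit one parasite generation at 37 C in 5% CO2. Detection reagent is then added and luminescence measured.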
Pf growth 96h: P. falciparum growth inhibition at 96 hour, primary screen for plastid delayed-death inhibitors; P. falciparum luciferase reporter growth, 96 h; AID 504834; 6.9% of 320,000 active; Potency, µM (top dose mostly 28.7 µM), inactives show top-dose activity change, negative = inhibition, actives largely listed as inhibitors; further: potency means the concentration at half of the fitted maximal effect; on the % scale 0 is the no-effect control and ±100 the full control effect
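96 h incubation, 37 C, 5% CO2, of luciferase-reporter P. falciparum-infected RBCs (2% hematocrit, 0.05% parasitemia final) with test compounds; endpoint luminescence.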
Shiga toxin inh: blocks Shiga toxin action in Vero cells | AID 2315 | Vero cells, Shiga toxin protein synthesis inhibition reporter | 9.2% of 290,000 active | inhibition, % at 38.7 µM; in the data active means inhibition mostly above about 28%, no sharp cut-off; inactive means mostly below about 43%; further: 0% is about no effect
The depositor's hits bear a star; ? = inconclusive; nt = not tested or not shown; [ ] = remark or other dose. Unless noted, the call rests on the fitted dose curve; in most records, active means well fitted curve in the direction sought with a large enough effect; inconclusive means small, poorly fitted or top-dose-only effect, or another doubt; inactive means no such curve, though single readings can be large; an effect the other way counts as inactive or inconclusive.

SMILES	FBPA Giardia inh	Cycloheximide cs	NS1 function inh	Pf growth 48h	Pf growth 96h	Shiga toxin inh
CCn1cc(CN2CCc3c([nH]c4ccccc34)C2c2ccc(F)c(OC)c2)c(C)n1 (stereo not given)	-11.5%	2.6	-0.6%	11.7µM*	?	4.3
C[C@H](NC(=O)N1CCn2c1nc1ccccc12)C(=O)NCc1ccc2c(c1)OCO2	nt	-2.7	-14.6%	-1.1%	-10.2%	-4.2
O=C(NCC(=O)N1CCCCC1)c1ccc2ccccc2c1	nt	34.2*	-5.0%	54.0%	39.8%	33.6
O=C(/C=C/c1ccc([N+](=O)[O-])cc1)c1ccco1	-6.6%	-2.6	-23.3%	6.8%	?	-2.9
CN(c1ccccc1)S(=O)(=O)c1cccc(NC(=O)c2cccc(C#N)c2)c1	nt	nt	nt	13.1µM*	?	nt
NC(=O)COC(=O)c1c2c(nc3ccccc13)CCCC2	4.0%	-1.6	nt	4.7%	-20.3%	-8.0
C=CC(=O)O	nt	nt	nt	-3.5%	-20.0%	nt
CCOc1cc2c(cc1OCC)-n1cccc1C(c1cc(C)c(OC)cc1C)NC2 (stereo not given)	-8.1%	-2.0	6.2%	6.57µM*	17.3%	-3.9
COc1cccc(C(=O)CN2CCC(NC(=O)NC3CCCCC3)CC2)c1	0.2%	-2.7	-7.3%	1.6%	14.7µM*	1.4
CN(CCCC1CCCC1)C(=O)CCc1nnc(-c2ccccc2)o1	9.1%	32.3*	-8.7%	2.2%	17.6%	53.3*
O=C(NNC(=O)[C@@H]1CCCC[C@@H]1C(=O)O)c1cccs1	7.5%	28.8*	3.4%	14.1%	-21.1%	57.6*
CC12C=C(/C=C/c3ccc(Br)cc3)C(C)(C1)C(c1ccc(Br)cc1)CC2=O (stereo not given)	-2.9%[12.9 µM]	nt	nt	nt	nt	nt
C[C@]12CCC(=O)C=C1CCC1C2C(=O)C[C@]2(C)C1CC[C@]2(O)C(=O)CO (stereo not given in full)	4.5%	nt	nt	-5.7%	1.5%	nt
COc1ccc(C(=O)NCc2ccc(N3CCN(C(=O)OC(C)(C)C)CC3)cc2)cc1	10.1%	15.2	9.1%	?	?	25.4
COc1ccc(Oc2ncc3ncc(=O)n(Cc4cccs4)c3n2)cc1	-16.1%	nt	nt	nt	nt	nt
CCn1cc(CN2CCCC(C(=O)Nc3cccc(-n4cccn4)c3)C2)c(C)n1 (stereo not given)	3.1%	15.9	-6.0%	-29.4%	10.4µM*	-6.1
Cc1ccc(-c2ccc(SCC(=O)c3ccccc3)nn2)cc1	-12.6%	30.5*	8.2%	64.1%	?	66.4
O=C(C[n+]1ccccc1)N1c2ccccc2Sc2ccccc21	-1.4%	-1.8	2.3%	?	3.6%	8.6
Cc1ccc(S(=O)(=O)N=Nc2c(O)[nH]c3cc(O)c(C(=O)O)cc23)cc1	nt	nt	-5.1%	nt	nt	nt
Cc1cc(C(=O)N/N=C/c2ccc(Br)o2)n[nH]1	-3.1%	11.4	-1.7%	21.1%	14.2%	31.2
Fc1ccc(C2=CC(c3ccco3)n3ncnc3N2)cc1 (stereo not given)	-16.3%	-1.7	-3.3%	14.7%	358.0%	-5.9
COc1ccccc1N1CCN(C(=O)C(=O)c2cn(CC(=O)N3CCOCC3)c3ccccc23)CC1	nt	-10.1	-10.5%	-3.9%	?	-6.3
C=C(C)CSc1cc(C)nc2c(-c3ccccc3)c(C)nn12	1.9%	36.0*	-6.0%	6.57µM*	10.4µM*	34.0
Nc1nc(-c2ccc(Oc3ccccc3)cc2)cs1	6.1%	39.3*	-116.4%	35.7%	?	52.5*
COc1cccc(N(C(=O)c2ccco2)c2nc(-c3sc(NC(=O)c4ccco4)nc3C)cs2)c1	0.4%	2.0	17.3%	?	?	-3.2
SMILES	FBPA Giardia inh	Cycloheximide cs	NS1 function inh	Pf growth 48h	Pf growth 96h	Shiga toxin inh
COc1ccc(Cn2nnnc2C(C(C)C)N2CCN(c3ccccc3OC)CC2)cc1 (stereo not given)	-5.2%	7.7	-35.2%	4.65µM*	15.1%	-6.2
CNC(=O)CSc1nnc(NC(=O)C2CC(=O)N(c3ccccc3OC)C2)s1 (stereo not given)	nt	-3.0	3.3%	-5.0%	-18.6%	-2.5
O=C(Nc1ccc2c(c1)OCCO2)N1CCN(Cc2ccccc2)CC1	1.4%	38.2*	nt	475.9%	376.2%	61.2*
N#C/C(=C\c1c(Cl)cccc1Cl)c1nc2ccccc2[nH]1	-11.8%	14.1*	-87.7%	8.28µM*	8.28µM*	35.9
CC1(C)Nc2ccccc2C(=O)N1c1ccccc1	-8.1%	18.5*	-12.1%	-13.1%	-21.8%	nt
COC(=O)c1ccccc1NC(=O)C/C(C)=N/NC(=O)Cc1ccc(Cl)cc1	4.8%	-4.0	-17.6%	1.4%	-10.1%	-6.8
COc1ccc(CCNC(=O)c2c(Cl)ccc(Cl)c2OC)cc1OC	12.4%	-2.8	19.4%	-13.3%	?	-4.4
COC(=O)c1ccc2nc(NC(=O)COC(=O)CSc3nc(C)cc(C)n3)sc2c1	6.7%	31.2*	-8.5%	76.5%	4.1%	64.9*
COCCN(CCOC)c1nc(C)nc2c1nc(-c1ccccc1)n2CC1CCN(C)CC1	2.0%	nt	nt	nt	nt	nt
O=C1/C(=C\c2ccccc2)SC(=S)N1CCC(=O)N1CCCCC1CCO (stereo not given)	5.4%	35.2*	-18.6%	?	?	38.6*
C/C(=N/NC(=O)c1cc(-c2ccccc2)nc2c(Cl)cccc12)c1cccnc1	6.2%	-2.7	8.7%	?	10.4µM*	-11.6
CCn1c(SCc2ccccc2Cl)nc2ccccc21	-3.6%	34.6*	-73.4%	32.9%	121.4%	26.3
O=C(Cc1ccsc1)NCC(=O)Nc1ccc(F)c(F)c1	nt	-0.7	12.2%	-5.9%	?	-16.3
COc1ccccc1CC(NC(C)=O)C(=O)NC1CCN(C(=O)c2ccc([N+](=O)[O-])cc2)CC1 (stereo not given)	10.5%	-6.7	-5.2%	0.0%	6.57µM*	-6.3
O=c1c2ccccc2nc(/C=C/c2cccc(Br)c2)n1CCCO	0.7%	0.3	8.0%	?	13.1µM*	-13.7
Oc1ccc(-c2csc(-c3cccnc3)n2)cc1O	-14.3%	54.3*	-8.5%	117.1%	40.5%	61.1*
O=C(O)c1ccccc1C(=O)Nc1nc(-c2ccc3ccccc3c2)cs1	nt	36.4*	?	39.3%	6.9%	65.9*
CN1CCN(C(=O)c2cc3c(=O)n4ccccc4nc3s2)CC1	-2.9%	11.8*	-1.2%	38.3%	7.4%	48.7*
